Test results as given in PubChem BioAssay (NCATS).
Where “and” joins values, the source holds several entries; their conditions need not be identical. Identical values can stand only once. Results filed as inconclusive are left out. A structure can be active in one record and inactive in another. Calls of active or inactive are those of the source. Calls come from the whole dose curve; as a rule, active = well fitted inhibition curve with a large enough effect; inconclusive = small, poorly fitted or top-dose-only effect; inactive = flat fitted curve, though single readings scatter.

Experiments:
[1] = test system: PC15; experiment: qHTS profiling for inhibitors of Plasmodium falciparum proliferation (AID 504749); note: potency is the fitted concentration of half-maximal effect; conditions: P. falciparum in erythrocytes, SYBR Green DNA, 72 h; series mostly up to 28.7 µM
In short: (§1)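 In a 72 h erythrocytic culture (37 C, humidified, 5% CO2) at 2.5% hematocrit and 0.3% starting parasitemia, compounds were tested; SYBR Green I in detergent lysis buffer stained parasite DNA overnight.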

[2] = test system: PC26; experiment: as above; conditions: P. falciparum in erythrocytes, SYBR Green DNA, 72 h; series mostly up to 28.7 µM
In short: as §1

[3] = test system: PC49; experiment: as above; conditions: P. falciparum in erythrocytes, SYBR Green DNA, 72 h; series mostly up to 28.7 µM
In short: as §1

[4] = test system: SC27B; experiment: as above; conditions: P. falciparum in erythrocytes, SYBR Green DNA, 72 h; series mostly up to 28.7 µM
In short: as §1

[5] = test system: TAB109; experiment: as above; conditions: P. falciparum in erythrocytes, SYBR Green DNA, 72 h; series mostly up to 28.7 µM
In short: as §1

[6] = test system: TAB113; experiment: as above; conditions: P. falciparum in erythrocytes, SYBR Green DNA, 72 h; series mostly up to 28.7 µM
In short: as §1

[7] = test system: TAB165; experiment: as above; conditions: P. falciparum in erythrocytes, SYBR Green DNA, 72 h; series mostly up to 28.7 µM
In short: as §1

[8] = test system: W2; experiment: as above; conditions: P. falciparum in erythrocytes, SYBR Green DNA, 72 h; series mostly up to 28.7 µM
In short: as §1

[9] = test system: CRL-7250; experiment: Cytotoxic Profiling of Annotated Libraries Using Quantitative High-Throughput Screening (AID 1296008); conditions: Five cell lines viability, CellTiter-Glo ATP luminescence, 48-72 h; max response: stronger effect = lower value; for max response: % is set by controls: 0 for no effect and ±100 for the full control effect
In short: (§2)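 Cytotoxicity was measured as CellTiter-Glo ATP luminescence, read after 10 min at room temperature. Compound treatment of the cells lasted 48 or 72 hr at 37 degrees Celsius in a qHTS format.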

[10] = test system: HEK293; experiment: as above; conditions: Five cell lines viability, CellTiter-Glo ATP luminescence, 48-72 h; max response: stronger effect = lower value
In short: as §2

[11] = test system: HaCat; experiment: as above; conditions: Five cell lines viability, CellTiter-Glo ATP luminescence, 48-72 h; max response: stronger effect = lower value
In short: as §2

[12] = test system: KB-3-1; experiment: as above; conditions: Five cell lines viability, CellTiter-Glo ATP luminescence, 48-72 h; max response: stronger effect = lower value
In short: as §2

[13] = test system: NIH3T3; experiment: as above; conditions: Five cell lines viability, CellTiter-Glo ATP luminescence, 48-72 h; max response: stronger effect = lower value
In short: as §2

[14] = test system: HACAT; experiment: qHTS assay to identify novel small-molecules to repurpose for Merkel cell carcinoma treatment (AID 1296009); conditions: MCC and control cell lines, CellTiter-Glo viability, 72 h; at 44.8 µM (top of the series) unless noted; note: potency is the fitted concentration of half-maximal effect
In short: (§3)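 Cell viability measured by CellTiter-Glo following 72 hr compound treatment at 37 degree celsius, with NPC and MIPE libraries tested in 8- and 11-point concentration series.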

[15] = test system: HEK293T; experiment: as above; conditions: MCC and control cell lines, CellTiter-Glo viability, 72 h; at 44.8 µM (top of the series)
In short: as §3

[16] = test system: MCC-13; experiment: as above; conditions: MCC and control cell lines, CellTiter-Glo viability, 72 h; series mostly up to 46 µM
In short: as §3

[17] = test system: MKL-1; experiment: as above; conditions: MCC and control cell lines, CellTiter-Glo viability, 72 h; series mostly up to 46 µM
In short: as §3

[18] = test system: MKL-2; experiment: as above; conditions: MCC and control cell lines, CellTiter-Glo viability, 72 h; series mostly up to 46 µM
In short: as §3

[19] = test system: CRL-7250; experiment: as above; conditions: MCC and control cell lines, CellTiter-Glo viability, 72 h; series mostly up to 44.8 µM
In short: as §3

[20] = test system: MCC-26; experiment: as above; conditions: MCC and control cell lines, CellTiter-Glo viability, 72 h; series mostly up to 46 µM
In short: as §3
Note: nearly all actives have a fitted effect of over 60% in size.

CN(C)CCc1ccc(O)cc1
inactive: Potency [1] | Potency [2] | Potency [3] | Potency [4] | Potency [5] | Potency [6] | Potency [7] | Potency [8] | max response [9] -1.07% and -0.797% | max response [10] 4.35% | outcome [10] | max response [11] 3.93% | outcome [11] | max response [12] -1.4% and 4.63% | max response [13] -1.51% and -2.46% | outcome [14] | outcome [15] | Potency [16] | Potency [17] | Potency [18]

NP(N)(=O)NC(=O)c1ccc(F)cc1
inactive: Potency [1] | Potency [2] | Potency [3] | Potency [4] | Potency [5] | Potency [6] | Potency [7] | Potency [8] | outcome [9] | outcome [10] | outcome [11] | max response [12] -13.3% | max response [13] 4.85% | outcome [19] | outcome [14] | outcome [15] | Potency [16] | Potency [20] | Potency [17] | Potency [18]

CN1C(=S)CN=C(c2ccccc2)c2cc(Cl)ccc21
inactive: Potency [1] | Potency [2] | Potency [3] | Potency [4] | Potency [5] | Potency [6] | Potency [7] | Potency [8] | outcome [9] | max response [10] -23.9% | outcome [11] | max response [12] 4.4% | outcome [13] | outcome [19] | outcome [14] | Potency [16] | Potency [20] | Potency [17] | Potency [18]

c1ccc2c(c1)Nc1ccccc1S2
active: Potency [8] 3380 nM
inactive: Potency [3] | Potency [4] | Potency [6] | outcome [9] | max response [10] -4.55% | max response [11] -0.234% | outcome [11] | max response [12] 3% and -4.89% | max response [13] -3.03% and 0.216% | outcome [19] | outcome [14] | Potency [16] | Potency [17] | Potency [18]

Cc1cccc(C)c1NC(=O)CN1CCCC1=O
inactive: max response [9] 0.285% and 2.07% | max response [10] 2.15% | outcome [10] | max response [11] 3.48% and 0.767% | max response [12] -16.8% and -6.89% | max response [13] 1.47% and -1.95% | outcome [15] | Potency [16] | Potency [20] | Potency [17] | Potency [18]

Clc1ccc(COC(Cn2ccnc2)c2ccc(Cl)cc2Cl)cc1 (stereo not drawn)
inactive: max response [9] 1.02% | outcome [9] | max response [10] -1.16% | max response [11] -11% | max response [12] -10.4% and -10.7% | outcome [19] | Potency [16]
active: Potency [1] 2820 nM | Potency [2] 1900 nM | Potency [3] 8910 nM | Potency [4] 2510 nM | Potency [5] 2510 nM | Potency [6] 2820 nM | Potency [7] 708 nM | Potency [8] 1200 nM
23.7 µM (active) and inactive: Potency [17]

NN=C(N)N
inactive: Potency [1] | Potency [2] | Potency [3] | Potency [4] | Potency [5] | Potency [6] | Potency [7] | Potency [8] | outcome [9] | max response [10] -4.43% | max response [11] -1.38% | max response [12] 8.75% | max response [13] -4.47% | outcome [19] | Potency [16] | Potency [17] | Potency [18]

CC(=O)[C@H]1CC[C@H]2[C@@H]3CC[C@H]4C[C@](C)(O)CC[C@]4(C)[C@H]3CC[C@]12C
inactive: Potency [1] | Potency [2] | Potency [3] | Potency [4] | Potency [5] | Potency [6] | Potency [7] | outcome [9] | outcome [10] | outcome [11] | max response [12] -8.61% | outcome [13] | outcome [19] | outcome [14] | outcome [15] | Potency [16] | Potency [20] | Potency [17] | Potency [18]

CCCC(C)(COC(N)=O)COC(=O)NC(C)C (stereo not drawn)
inactive: Potency [1] | Potency [2] | Potency [3] | Potency [4] | Potency [5] | Potency [6] | Potency [7] | Potency [8] | outcome [9] | max response [10] 0.0303% | outcome [10] | max response [11] -8.86% and 1.84% | max response [12] -16.5% | outcome [12] | max response [13] -10.4% | outcome [13] | outcome [19] | outcome [15] | Potency [16] | Potency [20] | Potency [17] | Potency [18]

CC(C)CC(N(C)C)C1(c2ccc(Cl)cc2)CCC1 (stereo not drawn)
inactive: Potency [1] | Potency [2] | Potency [3] | Potency [4] | Potency [5] | Potency [6] | Potency [7] | Potency [8] | max response [9] 1.51% and -18.8% | max response [10] 3.97% and -10.6% | max response [11] -11.1% | outcome [11] | max response [12] 20.9% and 1.72% | max response [13] -0.177% | outcome [13] | outcome [14] | Potency [16] | Potency [17] | Potency [18]
